Test results: ChEMBL document CHEMBL1961873, “Compounds: GSK PKIS; Assays: Nanosyn kinase panel” (2012)

How the values were obtained:
[1] = biological target: T1, 3-phosphoinositide-dependent protein kinase 1 (Homo sapiens) (UniProt O15530); conditions: at 0.1 µM;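 also: values are mean inhibition of PDK1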
T1 sequence (whole entry): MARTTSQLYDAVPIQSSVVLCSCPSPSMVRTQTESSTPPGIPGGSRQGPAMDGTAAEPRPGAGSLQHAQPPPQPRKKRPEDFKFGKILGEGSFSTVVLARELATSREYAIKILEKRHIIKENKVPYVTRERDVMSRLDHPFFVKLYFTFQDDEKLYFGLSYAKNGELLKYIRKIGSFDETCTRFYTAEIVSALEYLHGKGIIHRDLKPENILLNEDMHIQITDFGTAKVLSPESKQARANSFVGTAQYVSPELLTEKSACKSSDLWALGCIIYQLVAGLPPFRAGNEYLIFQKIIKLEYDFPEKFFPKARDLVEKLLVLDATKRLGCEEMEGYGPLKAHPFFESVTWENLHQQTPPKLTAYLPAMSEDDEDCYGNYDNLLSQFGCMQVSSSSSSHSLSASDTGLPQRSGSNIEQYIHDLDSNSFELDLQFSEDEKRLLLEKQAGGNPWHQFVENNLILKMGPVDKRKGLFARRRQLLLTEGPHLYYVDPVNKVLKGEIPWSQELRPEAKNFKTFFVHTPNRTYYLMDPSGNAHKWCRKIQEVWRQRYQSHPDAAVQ

[2] = biological target: cAMP-dependent protein kinase catalytic subunit alpha (Homo sapiens) (UniProt P17612); conditions: at 0.1 µM
[3] = biological target: cAMP-dependent protein kinase catalytic subunit alpha (Homo sapiens) (UniProt P17612); conditions: at 1 µM
[4] = biological target: Protein kinase C alpha type (Homo sapiens) (UniProt P17252); conditions: at 0.1 µM
[5] = biological target: Protein kinase C alpha type (Homo sapiens) (UniProt P17252); conditions: at 1 µM
[6] = biological target: Protein kinase C beta type (Homo sapiens) (UniProt P05771); conditions: at 0.1 µM
Sequence of Protein kinase C beta type (Homo sapiens) (P05771 2-671 limits assumed): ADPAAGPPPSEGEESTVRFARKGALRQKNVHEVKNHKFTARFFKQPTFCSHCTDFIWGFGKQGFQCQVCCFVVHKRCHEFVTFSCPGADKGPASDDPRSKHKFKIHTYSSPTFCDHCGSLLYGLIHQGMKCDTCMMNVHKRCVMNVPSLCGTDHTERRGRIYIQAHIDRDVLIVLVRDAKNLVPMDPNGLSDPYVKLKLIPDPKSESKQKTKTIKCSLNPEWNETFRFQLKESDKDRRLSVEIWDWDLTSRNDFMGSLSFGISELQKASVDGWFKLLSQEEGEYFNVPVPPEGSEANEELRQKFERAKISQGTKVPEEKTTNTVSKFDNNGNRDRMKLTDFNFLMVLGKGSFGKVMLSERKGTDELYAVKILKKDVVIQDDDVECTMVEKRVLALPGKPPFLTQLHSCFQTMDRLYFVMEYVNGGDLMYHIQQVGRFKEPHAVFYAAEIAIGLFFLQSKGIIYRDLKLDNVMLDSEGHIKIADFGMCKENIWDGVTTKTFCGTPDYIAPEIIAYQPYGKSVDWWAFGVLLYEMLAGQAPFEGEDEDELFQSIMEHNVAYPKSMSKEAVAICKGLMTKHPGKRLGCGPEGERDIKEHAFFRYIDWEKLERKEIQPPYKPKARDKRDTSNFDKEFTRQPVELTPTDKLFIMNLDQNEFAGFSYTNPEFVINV

[7] = biological target: Protein kinase C beta type (Homo sapiens) (UniProt P05771); conditions: at 1 µM
[8] = biological target: Protein kinase C eta type (Homo sapiens) (UniProt P24723); conditions: at 0.1 µM
Sequence of Protein kinase C eta type (Homo sapiens) (P24723 whole entry): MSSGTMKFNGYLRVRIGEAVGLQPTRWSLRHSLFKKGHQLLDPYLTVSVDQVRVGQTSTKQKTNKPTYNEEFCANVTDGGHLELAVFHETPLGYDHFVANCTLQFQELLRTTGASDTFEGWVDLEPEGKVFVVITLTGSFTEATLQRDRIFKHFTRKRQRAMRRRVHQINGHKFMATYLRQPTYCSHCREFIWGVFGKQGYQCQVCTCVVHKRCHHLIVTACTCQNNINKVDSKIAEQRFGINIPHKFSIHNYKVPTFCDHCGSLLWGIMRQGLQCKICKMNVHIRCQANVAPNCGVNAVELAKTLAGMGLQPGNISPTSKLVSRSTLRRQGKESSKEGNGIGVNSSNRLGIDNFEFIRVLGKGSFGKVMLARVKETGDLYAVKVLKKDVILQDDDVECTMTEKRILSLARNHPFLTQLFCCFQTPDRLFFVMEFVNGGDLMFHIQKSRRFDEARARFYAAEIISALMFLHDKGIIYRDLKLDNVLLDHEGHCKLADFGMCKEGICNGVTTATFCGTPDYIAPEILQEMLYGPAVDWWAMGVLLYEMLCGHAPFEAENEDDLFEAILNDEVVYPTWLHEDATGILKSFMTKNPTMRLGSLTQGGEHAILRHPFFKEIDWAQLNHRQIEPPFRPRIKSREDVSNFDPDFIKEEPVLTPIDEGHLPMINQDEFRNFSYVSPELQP

[9] = biological target: Protein kinase C eta type (Homo sapiens) (UniProt P24723); conditions: at 1 µM
[10] = biological target: Protein kinase C gamma type (Homo sapiens) (UniProt P05129); conditions: at 0.1 µM
[11] = biological target: Protein kinase C gamma type (Homo sapiens) (UniProt P05129); conditions: at 1 µM
[12] = biological target: T2, Protein kinase C iota type (Homo sapiens) (UniProt P41743); conditions: at 0.1 µM
T2 sequence (whole entry): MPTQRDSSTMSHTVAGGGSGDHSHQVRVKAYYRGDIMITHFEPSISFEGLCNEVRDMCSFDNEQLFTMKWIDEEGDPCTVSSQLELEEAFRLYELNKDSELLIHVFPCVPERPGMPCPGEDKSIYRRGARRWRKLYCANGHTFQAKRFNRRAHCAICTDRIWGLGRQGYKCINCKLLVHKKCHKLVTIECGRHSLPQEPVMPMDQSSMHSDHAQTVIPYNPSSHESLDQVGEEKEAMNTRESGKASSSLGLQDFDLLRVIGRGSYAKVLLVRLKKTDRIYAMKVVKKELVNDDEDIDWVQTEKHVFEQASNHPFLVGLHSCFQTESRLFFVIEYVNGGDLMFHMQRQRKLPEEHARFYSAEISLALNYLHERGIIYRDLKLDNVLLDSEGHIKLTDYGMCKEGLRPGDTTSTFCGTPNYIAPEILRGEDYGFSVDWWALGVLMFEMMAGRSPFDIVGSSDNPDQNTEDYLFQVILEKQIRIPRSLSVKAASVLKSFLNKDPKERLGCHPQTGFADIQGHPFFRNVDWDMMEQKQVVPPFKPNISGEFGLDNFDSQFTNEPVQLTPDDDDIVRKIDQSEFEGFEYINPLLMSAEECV

[13] = biological target: T2, Protein kinase C iota type (Homo sapiens); conditions: at 1 µM
[14] = biological target: Protein kinase C theta type (Homo sapiens) (UniProt Q04759); conditions: at 0.1 µM
Sequence of Protein kinase C theta type (Homo sapiens) (Q04759 whole entry, looked up): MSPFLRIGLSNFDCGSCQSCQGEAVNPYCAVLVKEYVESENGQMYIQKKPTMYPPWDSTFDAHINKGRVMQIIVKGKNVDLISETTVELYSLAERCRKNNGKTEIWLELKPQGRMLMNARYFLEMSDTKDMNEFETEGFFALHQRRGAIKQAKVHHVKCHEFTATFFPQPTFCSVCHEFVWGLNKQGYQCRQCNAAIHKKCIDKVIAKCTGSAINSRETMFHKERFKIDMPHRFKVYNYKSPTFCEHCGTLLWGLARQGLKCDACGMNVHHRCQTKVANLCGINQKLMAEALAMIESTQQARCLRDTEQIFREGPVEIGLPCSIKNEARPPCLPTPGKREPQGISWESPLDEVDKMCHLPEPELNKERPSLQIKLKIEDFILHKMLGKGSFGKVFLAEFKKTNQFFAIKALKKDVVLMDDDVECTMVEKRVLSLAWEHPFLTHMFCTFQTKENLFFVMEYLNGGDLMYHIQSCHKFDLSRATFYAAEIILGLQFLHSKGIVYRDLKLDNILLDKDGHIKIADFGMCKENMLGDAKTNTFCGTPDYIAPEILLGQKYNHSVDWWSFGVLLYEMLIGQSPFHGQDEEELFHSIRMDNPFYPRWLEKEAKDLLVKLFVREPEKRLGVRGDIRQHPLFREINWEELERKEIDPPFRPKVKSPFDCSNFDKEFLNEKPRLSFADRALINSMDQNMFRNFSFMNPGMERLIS

[15] = biological target: Protein kinase C theta type (Homo sapiens) (UniProt Q04759); conditions: at 1 µM
[16] = biological target: Protein kinase C beta type (Homo sapiens) (UniProt P05771); conditions: at 0.1 µM; remark: listed apart in the source
[17] = biological target: Protein kinase C beta type (Homo sapiens) (UniProt P05771); conditions: at 1 µM; remark: listed apart in the source
[18] = biological target: T3, Serine/threonine-protein kinase D1 (Homo sapiens) (UniProt Q15139); conditions: at 0.1 µM
T3 sequence (whole entry): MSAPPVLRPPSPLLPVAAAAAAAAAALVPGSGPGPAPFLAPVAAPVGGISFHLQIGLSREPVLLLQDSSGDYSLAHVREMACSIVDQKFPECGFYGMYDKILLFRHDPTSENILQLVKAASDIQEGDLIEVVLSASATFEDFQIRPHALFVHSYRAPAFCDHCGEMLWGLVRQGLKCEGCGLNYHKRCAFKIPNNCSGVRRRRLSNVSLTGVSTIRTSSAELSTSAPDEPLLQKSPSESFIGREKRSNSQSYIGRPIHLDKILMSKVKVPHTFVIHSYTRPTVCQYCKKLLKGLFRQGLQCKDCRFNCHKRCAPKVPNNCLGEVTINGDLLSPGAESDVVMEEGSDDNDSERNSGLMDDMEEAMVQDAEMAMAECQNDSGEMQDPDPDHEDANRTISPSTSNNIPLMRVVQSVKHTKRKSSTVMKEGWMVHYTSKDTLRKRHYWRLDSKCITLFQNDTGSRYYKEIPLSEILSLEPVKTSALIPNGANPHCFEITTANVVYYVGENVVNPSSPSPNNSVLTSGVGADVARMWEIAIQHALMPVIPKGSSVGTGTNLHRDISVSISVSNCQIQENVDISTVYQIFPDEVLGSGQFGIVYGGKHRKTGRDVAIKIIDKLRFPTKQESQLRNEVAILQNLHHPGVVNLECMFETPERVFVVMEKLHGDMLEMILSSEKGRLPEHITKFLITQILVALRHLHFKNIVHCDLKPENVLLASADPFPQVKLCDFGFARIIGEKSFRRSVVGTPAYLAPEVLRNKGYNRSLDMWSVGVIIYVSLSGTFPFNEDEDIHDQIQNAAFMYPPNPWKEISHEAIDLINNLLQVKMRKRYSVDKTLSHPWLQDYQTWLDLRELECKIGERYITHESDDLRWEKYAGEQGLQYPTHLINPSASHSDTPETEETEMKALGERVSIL

[19] = biological target: T3, Serine/threonine-protein kinase D1 (Homo sapiens); conditions: at 1 µM
[20] = biological target: T4, Serine/threonine-protein kinase D2 (Homo sapiens) (UniProt Q9BZL6); conditions: at 0.1 µM;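 also: reported percent inhibition values are means, part of the GSK PKIS kinase panel screen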
T4 sequence (whole entry): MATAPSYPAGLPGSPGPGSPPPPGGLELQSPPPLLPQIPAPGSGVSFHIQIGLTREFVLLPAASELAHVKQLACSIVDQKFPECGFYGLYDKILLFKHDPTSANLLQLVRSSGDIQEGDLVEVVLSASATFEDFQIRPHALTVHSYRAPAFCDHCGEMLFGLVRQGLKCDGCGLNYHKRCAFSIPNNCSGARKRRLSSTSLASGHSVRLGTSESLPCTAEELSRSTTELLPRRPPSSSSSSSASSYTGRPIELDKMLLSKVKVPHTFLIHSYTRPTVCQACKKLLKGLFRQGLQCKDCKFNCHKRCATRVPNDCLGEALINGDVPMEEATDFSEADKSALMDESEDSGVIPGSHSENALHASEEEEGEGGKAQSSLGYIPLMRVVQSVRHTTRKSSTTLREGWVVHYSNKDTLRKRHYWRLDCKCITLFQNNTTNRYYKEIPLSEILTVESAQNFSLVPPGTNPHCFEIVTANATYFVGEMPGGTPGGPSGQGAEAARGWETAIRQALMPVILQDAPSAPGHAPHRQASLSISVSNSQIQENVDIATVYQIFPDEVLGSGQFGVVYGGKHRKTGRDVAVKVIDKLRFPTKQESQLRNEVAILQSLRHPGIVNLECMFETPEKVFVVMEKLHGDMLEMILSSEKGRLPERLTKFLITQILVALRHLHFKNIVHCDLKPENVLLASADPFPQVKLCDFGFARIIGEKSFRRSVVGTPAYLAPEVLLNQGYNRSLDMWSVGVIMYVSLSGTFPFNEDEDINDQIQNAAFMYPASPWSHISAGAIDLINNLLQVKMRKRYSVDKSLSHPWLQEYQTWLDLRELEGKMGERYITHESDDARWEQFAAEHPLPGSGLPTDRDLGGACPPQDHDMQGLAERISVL

Compound	inhibition [1] [%]	inhibition [2] [%]	inhibition [3] [%]	inhibition [4] [%]	inhibition [5] [%]	inhibition [6] [%]	inhibition [7] [%]	inhibition [8] [%]	inhibition [9] [%]	inhibition [10] [%]	inhibition [11] [%]	inhibition [12] [%]	inhibition [13] [%]	inhibition [14] [%]	inhibition [15] [%]	inhibition [16] [%]	inhibition [17] [%]	inhibition [18] [%]	inhibition [19] [%]	inhibition [20] [%]
COC(=O)Nc1nc2ccc(Oc3ccc(NC(=O)Nc4cc(C(F)(F)F)ccc4F)cc3)cc2s1	0.63	1.2	0.64	-0.14	9.89	1.64	2.17	2.29	1.44	-2.55	0.59	-0.25	0.66	-0.27	-1.1	-0.19	-0.04	0.06	0.84	-0.61
COc1ccccc1-c1cc(/C=C2\C(=O)Nc3ncc(Br)cc32)cc(Br)c1O	2.09	1.83	1.05	0.82	1.73	-0.31	0.26	2.06	1.62	-0.61	2.98	0.64	2.57	1.61	1.73	2.24	0.81	3.57	6.42	4.74
NC(=O)c1ccc2c(-c3ccnc(NCCCO)n3)c(-c3ccc(F)cc3)nn2c1	2.05	2.22	2.01	1.39	11	2.42	17.5	2.29	4.92	3.3	7.09	1.98	3.92	2.7	2.63	4.8	24.3	6.13	25.5	7.41
Cn1c(-c2nonc2N)nc2cnccc21	4.21	2.05	6.79	0.48	2.7	7.33	36.2	6.3	29.4	1.7	2.78	1.03	3.76	1.13	3.08	1.16	5.62	3.06	14.8	2.42
O=C(O[C@H]1CN[C@H](C#Cc2cc3ncnc(Nc4ccc(OCc5cccc(F)c5)c(Cl)c4)c3s2)C1)N1CCOCC1	0.08	2.39	3.33	0.97	-4.52	1.43	2.48	2.88	5.07	4.27	5.45	1.77	0.9	3.84	5.14	2.11	1.21	4.61	6.86	6.18
Cc1ccc(-c2cc3c(NC(=O)C4CC4)ncnc3o2)cc1	1.92	1.76	1.5	0.9	0.92	2.14	2.41	2.1	1.62	2.91	2.25	2.54	2.8	2.02	1.79	5.24	0.65	3.45	6.06	4.1
CCN1CCC(C(=O)Nc2n[nH]c3nnc(-c4cccc(F)c4F)cc23)CC1	-0.53	0.16	0.64	-0.7	0.27	-0.34	-0.14	0.24	0.58	-1.51	-0.22	-0.71	-1.05	0.26	-1.11	0.39	0.87	-0.1	-0.6	0.26
CC1=C(C(=O)Nc2ccc3[nH]nc(C)c3c2)C(c2ccc(C(F)(F)F)cc2)CC(=O)N1 (stereo not given)	1.14	3.3	26.6	0.72	7.98	-0.41	-0.53	3.4	9.11	4.48	6.95	1.92	2.85	2.33	6.09	0.62	1.95	2.86	8.82	2.82
CCS(=O)(=O)c1ccc(OC)c(Nc2ncc(-c3cccc(F)c3)o2)c1	4.01	2.45	6.7	1.28	3.32	-1.13	2.28	3.12	3.91	5.17	5.39	2.05	3.04	2.72	4.21	1.9	4.01	4.25	5.42	3.92
